Measurements reported in the supplement of paper PMC11732987, “Enantioselective OTUD7B fragment discovery through chemoproteomics screening and high-throughput optimisation” (Communications Chemistry, 2025).

Assays:
Assay in all cases: log2 ratio of Biotin-Ahx-Ub-VS probe labelling (fragment/DMSO); higher = less target engagement (more negative = stronger competition), active = hit call of the paper (q ≤ 0.05, log2 ratio ≤ -1)
Conditions in all cases: compound concentration: 200 uM; treatment time: 3 h
[1] = biological target: T1, USP42 (UniProt Q9H9J4)
T1 sequence (whole entry): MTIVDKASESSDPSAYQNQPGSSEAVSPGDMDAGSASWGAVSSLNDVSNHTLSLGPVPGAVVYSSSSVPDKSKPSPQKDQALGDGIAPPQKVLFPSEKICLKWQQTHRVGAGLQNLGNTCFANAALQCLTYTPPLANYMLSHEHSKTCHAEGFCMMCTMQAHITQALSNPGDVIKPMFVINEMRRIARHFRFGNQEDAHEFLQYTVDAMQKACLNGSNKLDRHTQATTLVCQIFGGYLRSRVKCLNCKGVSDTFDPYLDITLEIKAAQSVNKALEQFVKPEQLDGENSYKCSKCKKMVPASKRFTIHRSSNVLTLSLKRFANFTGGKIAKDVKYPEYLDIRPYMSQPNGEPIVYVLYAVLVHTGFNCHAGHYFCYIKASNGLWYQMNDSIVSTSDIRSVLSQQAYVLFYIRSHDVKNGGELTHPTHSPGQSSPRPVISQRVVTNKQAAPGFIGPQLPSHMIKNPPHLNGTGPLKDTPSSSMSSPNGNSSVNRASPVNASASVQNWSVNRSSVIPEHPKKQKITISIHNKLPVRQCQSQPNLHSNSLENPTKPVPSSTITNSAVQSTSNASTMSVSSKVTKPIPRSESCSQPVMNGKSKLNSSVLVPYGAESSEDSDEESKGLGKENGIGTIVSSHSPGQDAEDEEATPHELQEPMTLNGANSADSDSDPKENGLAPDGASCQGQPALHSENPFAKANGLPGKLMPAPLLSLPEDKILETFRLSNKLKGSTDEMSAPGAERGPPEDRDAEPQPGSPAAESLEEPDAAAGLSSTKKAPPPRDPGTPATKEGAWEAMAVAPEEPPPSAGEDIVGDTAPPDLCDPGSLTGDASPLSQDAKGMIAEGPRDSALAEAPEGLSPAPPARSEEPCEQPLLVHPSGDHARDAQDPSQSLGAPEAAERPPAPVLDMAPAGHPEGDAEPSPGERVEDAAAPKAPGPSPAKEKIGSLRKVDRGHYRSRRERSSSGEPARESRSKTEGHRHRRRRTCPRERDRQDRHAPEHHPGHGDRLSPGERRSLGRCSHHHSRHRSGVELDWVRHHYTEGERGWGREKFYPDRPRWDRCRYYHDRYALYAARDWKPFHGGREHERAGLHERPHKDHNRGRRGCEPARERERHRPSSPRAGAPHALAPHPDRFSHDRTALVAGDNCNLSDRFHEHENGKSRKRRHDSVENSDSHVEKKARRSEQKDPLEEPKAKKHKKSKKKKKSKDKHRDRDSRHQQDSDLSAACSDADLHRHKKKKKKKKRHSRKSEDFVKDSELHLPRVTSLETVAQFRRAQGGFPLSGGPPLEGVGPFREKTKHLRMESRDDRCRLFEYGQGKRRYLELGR
Method in brief: (§1)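 HEK293T lysate, 495 µg per sample in Tris/CHAPS/IGEPAL buffer with protease inhibitors, was treated in triplicate with fragment at 200 µM or vehicle for 3 h and then with Biotin-Ahx-Ub-VS at 0.5 µM final for 1 h. Labelled DUBs were NeutrAvidin-enriched, digested with LysC and trypsin, and run by diaPASEF LC-MS/MS. Spectronaut label-free quantities were global-median-normalised, and values are average log2 fragment/vehicle ratios by unpaired t-test on proteins with ≥2 unique peptides.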

[2] = biological target: USP46 (UniProt P62068)
Method in brief: as §1

[3] = biological target: T2, USP47 (UniProt Q96K76)
T2 sequence (whole entry): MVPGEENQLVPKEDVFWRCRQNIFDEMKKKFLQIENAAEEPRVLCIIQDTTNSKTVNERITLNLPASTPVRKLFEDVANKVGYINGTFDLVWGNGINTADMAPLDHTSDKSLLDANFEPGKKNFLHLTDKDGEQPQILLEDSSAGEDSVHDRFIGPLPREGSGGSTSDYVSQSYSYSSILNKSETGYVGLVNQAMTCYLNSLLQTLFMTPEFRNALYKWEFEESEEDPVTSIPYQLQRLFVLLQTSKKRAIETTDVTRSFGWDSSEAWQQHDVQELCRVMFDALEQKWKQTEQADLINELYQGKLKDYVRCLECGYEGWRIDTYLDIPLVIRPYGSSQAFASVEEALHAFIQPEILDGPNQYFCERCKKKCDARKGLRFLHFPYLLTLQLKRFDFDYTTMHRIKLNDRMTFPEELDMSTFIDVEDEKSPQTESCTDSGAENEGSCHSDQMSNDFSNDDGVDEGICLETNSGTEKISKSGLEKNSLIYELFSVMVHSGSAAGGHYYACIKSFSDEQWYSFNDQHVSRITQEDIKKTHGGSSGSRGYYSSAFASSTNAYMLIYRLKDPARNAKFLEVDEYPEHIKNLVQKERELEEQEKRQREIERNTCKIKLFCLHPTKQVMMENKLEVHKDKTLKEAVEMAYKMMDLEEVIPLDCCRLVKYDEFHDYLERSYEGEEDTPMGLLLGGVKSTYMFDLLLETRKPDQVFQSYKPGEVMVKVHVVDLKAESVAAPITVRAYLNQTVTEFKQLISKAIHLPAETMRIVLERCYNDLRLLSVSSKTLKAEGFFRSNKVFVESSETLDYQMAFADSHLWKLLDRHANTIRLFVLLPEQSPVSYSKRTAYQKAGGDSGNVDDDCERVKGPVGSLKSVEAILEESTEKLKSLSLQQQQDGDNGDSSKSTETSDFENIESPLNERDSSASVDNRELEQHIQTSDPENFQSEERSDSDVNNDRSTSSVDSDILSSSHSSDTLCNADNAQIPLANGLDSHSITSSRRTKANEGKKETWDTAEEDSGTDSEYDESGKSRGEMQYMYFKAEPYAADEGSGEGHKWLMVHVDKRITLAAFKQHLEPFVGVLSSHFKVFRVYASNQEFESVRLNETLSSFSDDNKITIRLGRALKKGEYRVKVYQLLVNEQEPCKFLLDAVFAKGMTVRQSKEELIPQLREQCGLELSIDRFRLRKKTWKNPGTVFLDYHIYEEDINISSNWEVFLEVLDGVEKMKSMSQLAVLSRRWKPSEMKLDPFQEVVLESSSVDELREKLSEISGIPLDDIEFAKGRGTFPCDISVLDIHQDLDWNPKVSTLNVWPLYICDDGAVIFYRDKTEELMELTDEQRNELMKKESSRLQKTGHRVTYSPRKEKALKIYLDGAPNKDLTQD
Method in brief: as §1

[4] = biological target: T3, USP48 (UniProt Q86UV5)
T3 sequence (whole entry): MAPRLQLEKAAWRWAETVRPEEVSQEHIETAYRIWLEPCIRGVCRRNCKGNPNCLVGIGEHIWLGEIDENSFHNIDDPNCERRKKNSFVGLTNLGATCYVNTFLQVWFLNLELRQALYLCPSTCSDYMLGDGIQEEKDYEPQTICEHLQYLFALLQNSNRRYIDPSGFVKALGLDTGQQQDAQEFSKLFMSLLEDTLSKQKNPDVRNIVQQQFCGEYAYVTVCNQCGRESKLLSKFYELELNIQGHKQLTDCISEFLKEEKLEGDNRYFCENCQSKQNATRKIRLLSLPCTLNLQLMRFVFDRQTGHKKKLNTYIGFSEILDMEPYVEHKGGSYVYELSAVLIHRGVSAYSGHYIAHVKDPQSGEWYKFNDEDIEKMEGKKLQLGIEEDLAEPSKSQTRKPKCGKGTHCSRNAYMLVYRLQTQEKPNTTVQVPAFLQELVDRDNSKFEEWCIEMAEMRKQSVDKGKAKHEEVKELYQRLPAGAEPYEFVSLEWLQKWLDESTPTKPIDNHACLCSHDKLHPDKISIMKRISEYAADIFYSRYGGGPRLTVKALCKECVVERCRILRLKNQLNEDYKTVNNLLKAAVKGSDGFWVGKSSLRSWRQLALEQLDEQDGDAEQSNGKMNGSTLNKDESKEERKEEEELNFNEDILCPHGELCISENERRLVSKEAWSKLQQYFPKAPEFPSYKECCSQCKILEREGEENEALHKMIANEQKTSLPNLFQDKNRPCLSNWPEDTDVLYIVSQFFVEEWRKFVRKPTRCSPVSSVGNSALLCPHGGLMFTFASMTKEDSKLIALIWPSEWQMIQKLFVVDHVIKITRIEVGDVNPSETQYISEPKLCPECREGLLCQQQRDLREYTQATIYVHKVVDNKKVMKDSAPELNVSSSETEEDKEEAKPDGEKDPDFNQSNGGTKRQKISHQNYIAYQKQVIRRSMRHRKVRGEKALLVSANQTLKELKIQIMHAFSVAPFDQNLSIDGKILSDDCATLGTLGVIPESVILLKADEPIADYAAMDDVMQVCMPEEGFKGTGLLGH
Method in brief: as §1

[5] = biological target: T4, USP5 (UniProt P45974)
T4 sequence (whole entry): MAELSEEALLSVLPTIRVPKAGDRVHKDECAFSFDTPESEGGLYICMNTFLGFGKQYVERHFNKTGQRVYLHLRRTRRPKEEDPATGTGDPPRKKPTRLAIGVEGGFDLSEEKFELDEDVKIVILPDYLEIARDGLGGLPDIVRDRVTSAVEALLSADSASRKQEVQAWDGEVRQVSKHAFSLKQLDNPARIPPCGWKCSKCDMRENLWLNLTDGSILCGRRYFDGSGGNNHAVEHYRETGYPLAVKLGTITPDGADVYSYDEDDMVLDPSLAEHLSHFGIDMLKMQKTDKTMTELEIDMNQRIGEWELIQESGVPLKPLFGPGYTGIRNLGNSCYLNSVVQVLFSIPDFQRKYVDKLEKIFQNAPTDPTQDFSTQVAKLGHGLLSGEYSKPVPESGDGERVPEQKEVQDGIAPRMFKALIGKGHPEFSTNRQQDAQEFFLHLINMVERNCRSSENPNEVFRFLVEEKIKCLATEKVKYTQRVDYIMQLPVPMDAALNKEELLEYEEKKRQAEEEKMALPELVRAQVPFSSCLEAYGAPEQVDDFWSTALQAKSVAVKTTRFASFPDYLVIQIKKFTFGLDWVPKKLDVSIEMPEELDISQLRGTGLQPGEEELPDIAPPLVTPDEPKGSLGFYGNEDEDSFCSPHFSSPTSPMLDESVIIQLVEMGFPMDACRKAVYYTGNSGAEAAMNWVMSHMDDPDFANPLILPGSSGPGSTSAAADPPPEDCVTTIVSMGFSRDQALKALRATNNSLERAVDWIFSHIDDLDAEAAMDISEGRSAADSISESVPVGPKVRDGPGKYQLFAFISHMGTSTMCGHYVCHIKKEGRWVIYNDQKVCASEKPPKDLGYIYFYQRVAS
Method in brief: as §1

[6] = biological target: USP54 (UniProt Q70EL1)
Method in brief: as §1

[7] = biological target: USP7 (UniProt Q93009)
Method in brief: as §1

[8] = biological target: T5, USP8 (UniProt P40818)
T5 sequence (whole entry): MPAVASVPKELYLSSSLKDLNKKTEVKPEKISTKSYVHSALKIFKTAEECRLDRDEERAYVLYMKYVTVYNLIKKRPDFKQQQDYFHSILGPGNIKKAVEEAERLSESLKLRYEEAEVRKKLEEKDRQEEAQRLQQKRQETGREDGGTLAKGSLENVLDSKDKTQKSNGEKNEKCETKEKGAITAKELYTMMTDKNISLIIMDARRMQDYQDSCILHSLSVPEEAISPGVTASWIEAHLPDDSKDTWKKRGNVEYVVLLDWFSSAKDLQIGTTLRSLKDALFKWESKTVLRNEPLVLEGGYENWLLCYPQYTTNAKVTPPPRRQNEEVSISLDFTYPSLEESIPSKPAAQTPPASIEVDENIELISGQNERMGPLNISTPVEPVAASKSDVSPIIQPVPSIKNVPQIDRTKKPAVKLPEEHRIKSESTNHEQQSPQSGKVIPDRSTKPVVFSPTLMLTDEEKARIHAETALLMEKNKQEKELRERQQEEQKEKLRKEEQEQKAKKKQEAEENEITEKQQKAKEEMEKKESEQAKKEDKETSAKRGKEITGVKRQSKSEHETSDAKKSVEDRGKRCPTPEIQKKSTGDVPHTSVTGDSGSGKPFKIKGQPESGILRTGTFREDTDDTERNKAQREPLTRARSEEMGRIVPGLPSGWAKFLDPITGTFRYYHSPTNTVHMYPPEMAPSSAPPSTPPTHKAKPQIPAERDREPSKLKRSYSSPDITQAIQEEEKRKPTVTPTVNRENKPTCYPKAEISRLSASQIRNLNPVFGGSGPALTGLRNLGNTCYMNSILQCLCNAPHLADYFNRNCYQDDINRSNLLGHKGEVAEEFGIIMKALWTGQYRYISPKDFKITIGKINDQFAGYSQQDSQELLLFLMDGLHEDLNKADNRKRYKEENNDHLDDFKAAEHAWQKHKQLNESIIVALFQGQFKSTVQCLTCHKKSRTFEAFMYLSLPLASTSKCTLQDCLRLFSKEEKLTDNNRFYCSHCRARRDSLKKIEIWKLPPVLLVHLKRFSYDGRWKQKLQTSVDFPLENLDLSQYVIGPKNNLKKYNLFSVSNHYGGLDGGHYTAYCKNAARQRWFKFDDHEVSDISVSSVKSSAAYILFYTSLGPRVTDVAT
Method in brief: as §1

[9] = biological target: USP9X (UniProt Q93008)
Method in brief: as §1

[10] = biological target: UniProt O00487
Method in brief: as §1

Measured: log2 ratio of Biotin-Ahx-Ub-VS probe labelling

Sequence of USP7 (Q93009 whole entry, looked up): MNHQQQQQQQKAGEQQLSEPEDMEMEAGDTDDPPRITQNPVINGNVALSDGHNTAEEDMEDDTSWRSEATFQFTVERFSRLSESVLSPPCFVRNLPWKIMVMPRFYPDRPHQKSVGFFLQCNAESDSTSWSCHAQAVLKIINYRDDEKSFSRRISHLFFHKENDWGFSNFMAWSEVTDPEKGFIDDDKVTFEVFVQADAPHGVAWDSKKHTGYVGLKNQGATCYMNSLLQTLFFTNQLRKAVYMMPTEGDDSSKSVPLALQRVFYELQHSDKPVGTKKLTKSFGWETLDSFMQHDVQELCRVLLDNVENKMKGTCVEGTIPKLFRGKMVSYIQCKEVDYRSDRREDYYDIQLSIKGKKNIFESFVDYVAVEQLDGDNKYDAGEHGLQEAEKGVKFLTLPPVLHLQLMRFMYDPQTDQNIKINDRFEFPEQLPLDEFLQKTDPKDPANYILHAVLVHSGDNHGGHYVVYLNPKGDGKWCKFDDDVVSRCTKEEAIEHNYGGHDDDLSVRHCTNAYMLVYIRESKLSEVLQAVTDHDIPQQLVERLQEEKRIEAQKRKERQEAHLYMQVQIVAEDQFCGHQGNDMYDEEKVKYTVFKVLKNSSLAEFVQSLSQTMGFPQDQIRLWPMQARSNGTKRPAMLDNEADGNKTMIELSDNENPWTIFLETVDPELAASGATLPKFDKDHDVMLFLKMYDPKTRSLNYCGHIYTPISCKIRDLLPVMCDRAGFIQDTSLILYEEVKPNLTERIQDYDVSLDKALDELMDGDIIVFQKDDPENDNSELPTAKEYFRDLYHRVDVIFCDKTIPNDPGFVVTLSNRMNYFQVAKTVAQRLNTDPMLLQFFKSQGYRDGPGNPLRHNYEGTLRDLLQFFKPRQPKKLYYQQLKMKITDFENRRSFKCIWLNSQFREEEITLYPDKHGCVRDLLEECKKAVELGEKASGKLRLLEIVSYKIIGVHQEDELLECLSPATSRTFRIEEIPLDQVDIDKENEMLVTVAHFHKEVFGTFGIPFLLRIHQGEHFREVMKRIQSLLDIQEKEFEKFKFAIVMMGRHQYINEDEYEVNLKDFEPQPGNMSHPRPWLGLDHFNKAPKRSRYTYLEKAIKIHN
Sequence of USP46 (P62068 whole entry): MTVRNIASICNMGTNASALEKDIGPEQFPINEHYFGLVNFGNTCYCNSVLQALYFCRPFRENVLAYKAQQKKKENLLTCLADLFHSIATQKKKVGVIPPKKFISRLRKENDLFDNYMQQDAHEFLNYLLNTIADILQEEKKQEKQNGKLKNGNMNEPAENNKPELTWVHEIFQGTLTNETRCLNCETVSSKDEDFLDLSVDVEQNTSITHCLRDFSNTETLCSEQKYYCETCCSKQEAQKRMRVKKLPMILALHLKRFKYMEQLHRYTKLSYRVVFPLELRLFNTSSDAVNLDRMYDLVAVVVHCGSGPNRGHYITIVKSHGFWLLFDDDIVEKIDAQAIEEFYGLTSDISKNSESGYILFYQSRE
Sequence of USP54 (Q70EL1 whole entry): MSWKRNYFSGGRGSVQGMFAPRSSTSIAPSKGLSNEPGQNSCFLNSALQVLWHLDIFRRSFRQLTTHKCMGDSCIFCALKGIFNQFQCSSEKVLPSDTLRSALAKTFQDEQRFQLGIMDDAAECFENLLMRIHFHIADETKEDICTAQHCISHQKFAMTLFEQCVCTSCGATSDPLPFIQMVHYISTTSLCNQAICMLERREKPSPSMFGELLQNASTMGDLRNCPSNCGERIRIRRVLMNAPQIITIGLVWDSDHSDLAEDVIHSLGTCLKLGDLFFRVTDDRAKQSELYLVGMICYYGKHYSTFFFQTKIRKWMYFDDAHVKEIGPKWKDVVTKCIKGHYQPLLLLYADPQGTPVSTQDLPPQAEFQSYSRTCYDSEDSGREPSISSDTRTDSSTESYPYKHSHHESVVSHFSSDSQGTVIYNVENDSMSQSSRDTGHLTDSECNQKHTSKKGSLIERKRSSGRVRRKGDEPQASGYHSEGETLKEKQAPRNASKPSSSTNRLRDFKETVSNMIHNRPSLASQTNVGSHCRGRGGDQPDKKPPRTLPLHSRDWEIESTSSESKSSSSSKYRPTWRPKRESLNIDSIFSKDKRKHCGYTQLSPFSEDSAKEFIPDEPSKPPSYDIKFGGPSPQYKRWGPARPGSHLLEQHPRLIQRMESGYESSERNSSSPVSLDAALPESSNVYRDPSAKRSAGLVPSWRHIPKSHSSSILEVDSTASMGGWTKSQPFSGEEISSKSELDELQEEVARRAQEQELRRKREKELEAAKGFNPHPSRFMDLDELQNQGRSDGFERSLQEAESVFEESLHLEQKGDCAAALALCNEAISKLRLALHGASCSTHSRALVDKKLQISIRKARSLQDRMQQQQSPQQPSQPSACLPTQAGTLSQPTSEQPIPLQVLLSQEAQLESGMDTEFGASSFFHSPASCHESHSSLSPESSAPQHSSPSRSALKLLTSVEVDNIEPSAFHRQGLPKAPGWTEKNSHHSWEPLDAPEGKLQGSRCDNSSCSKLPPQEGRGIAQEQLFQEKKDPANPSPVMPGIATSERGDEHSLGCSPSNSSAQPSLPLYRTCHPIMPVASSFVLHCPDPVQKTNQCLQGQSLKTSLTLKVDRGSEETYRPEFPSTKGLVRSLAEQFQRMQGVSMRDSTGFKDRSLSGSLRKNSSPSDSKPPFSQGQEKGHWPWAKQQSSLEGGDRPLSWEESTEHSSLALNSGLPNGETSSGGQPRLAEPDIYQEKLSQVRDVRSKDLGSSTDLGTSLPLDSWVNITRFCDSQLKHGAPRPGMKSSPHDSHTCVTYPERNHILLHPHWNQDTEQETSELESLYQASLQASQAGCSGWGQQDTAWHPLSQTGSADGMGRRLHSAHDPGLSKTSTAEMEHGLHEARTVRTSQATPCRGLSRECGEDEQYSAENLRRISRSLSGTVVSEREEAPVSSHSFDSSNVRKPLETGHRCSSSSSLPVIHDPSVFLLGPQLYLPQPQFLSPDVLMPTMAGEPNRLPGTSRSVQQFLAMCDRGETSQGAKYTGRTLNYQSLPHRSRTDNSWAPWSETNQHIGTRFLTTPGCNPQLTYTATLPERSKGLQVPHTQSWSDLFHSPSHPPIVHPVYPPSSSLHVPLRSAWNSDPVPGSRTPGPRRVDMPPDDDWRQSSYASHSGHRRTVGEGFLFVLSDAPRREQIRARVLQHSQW
Sequence of UniProt O00487 (O00487 whole entry): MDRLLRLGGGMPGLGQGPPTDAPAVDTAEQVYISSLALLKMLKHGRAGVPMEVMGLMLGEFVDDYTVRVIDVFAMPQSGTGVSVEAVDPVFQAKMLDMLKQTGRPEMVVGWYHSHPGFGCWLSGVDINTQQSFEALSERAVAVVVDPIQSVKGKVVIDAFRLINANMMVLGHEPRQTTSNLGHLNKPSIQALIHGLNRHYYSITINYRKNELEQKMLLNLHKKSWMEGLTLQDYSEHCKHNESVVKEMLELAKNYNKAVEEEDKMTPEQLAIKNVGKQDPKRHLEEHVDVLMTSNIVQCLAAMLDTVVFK

Cl.Cn1cnc2cc(CNC(=O)CCl)ccc21
inactive: [1] 0.00921 | [2] -0.0392 | [3] -0.0799 | [4] 0.192 | [5] -0.445 | [6] -0.109 | [7] -0.083 | [8] -0.103 | [9] -0.0792 | [10] -0.00543
